The record followed here is PMC7862700, “An all-to-all approach to the identification of sequence-specific readers for epigenetic DNA modifications on cytosine”.

What all share (experiment): DAPPL (digital affinity profiling via proximity ligation, sequencing); 10 mM Tris-HCl pH 7.5, 50 mM NaCl, 1 mM DTT, 4% glycerol, room temperature, 30 min; GST-TFs on glutathione beads, 16-mer random dsDNA library, 0.1% formaldehyde crosslink after washing; high values mean tight binding
Common to all, as to conditions: protein: recombinant; tags: N-terminal GST; dsDNA, one strand shown

The target in test [1] is T1, FLI1 (Homo sapiens, UniProt Q01543 1-452).
T1 sequence: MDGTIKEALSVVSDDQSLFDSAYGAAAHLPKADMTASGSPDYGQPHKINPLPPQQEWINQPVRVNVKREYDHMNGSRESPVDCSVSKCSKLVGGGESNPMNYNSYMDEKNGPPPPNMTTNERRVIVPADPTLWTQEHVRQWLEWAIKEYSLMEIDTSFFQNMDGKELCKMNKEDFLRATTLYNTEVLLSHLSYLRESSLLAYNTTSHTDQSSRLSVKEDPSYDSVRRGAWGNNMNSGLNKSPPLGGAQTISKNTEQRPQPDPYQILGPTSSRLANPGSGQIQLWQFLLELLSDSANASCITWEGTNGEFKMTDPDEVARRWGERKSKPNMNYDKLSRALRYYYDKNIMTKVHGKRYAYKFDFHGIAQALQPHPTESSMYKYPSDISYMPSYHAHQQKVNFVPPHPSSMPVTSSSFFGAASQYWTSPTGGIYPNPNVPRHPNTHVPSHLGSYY
The essentials: (§1)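 After expression in yeast as GST fusions, human transcription factors were bound to glutathione beads, DNA-barcoded and mixed with a tag-only sample. The pools were incubated with 200 nmole of a 16-mer random double-stranded DNA library in Tris/NaCl/DTT/glycerol buffer (30 min, room temperature), washed and crosslinked with 0.1% formaldehyde. Proximity ligation with BsaI/T4 ligase ran for 1 h at 37 °C, before PCR amplification and sequencing on an Illumina NextSeq500. Binding signal is a hexamer's read frequency for a factor divided by its frequency for the tag-only sample.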

Test [2] deals with T2, ELK1 (Homo sapiens, UniProt P19419 1-428).
T2 sequence: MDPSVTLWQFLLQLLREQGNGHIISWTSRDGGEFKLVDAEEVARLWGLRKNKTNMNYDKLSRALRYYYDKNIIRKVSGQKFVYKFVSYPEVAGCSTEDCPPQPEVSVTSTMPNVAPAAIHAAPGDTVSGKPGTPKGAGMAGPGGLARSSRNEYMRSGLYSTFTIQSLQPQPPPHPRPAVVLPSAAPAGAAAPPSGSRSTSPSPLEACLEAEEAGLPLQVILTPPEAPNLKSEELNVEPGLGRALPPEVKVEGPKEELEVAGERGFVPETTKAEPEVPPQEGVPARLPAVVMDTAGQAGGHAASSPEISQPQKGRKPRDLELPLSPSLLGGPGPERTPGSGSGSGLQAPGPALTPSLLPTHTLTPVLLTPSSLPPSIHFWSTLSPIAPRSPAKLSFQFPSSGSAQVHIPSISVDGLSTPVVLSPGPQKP
The essentials: as §1

Test [3] has as its target ELF1 (Homo sapiens, UniProt P32519 1-619). The essentials: as §1
The target in test [4] is T3, EHF (Homo sapiens, UniProt Q9NZC4 1-300).
T3 sequence: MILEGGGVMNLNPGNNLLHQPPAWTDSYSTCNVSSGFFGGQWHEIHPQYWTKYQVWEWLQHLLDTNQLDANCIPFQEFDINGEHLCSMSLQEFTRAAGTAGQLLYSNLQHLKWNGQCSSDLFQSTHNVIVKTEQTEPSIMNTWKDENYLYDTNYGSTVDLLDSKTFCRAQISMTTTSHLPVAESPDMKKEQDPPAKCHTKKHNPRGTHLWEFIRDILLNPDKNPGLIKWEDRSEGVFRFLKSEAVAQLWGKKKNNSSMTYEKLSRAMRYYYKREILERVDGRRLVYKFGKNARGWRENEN
Summed up: as §1

The target in test [5] is SPIB (Homo sapiens, UniProt Q01892 1-262). Summed up:
as §1

Test [6] concerns the target T4, ELK3 (Homo sapiens, UniProt P41970 1-407).
T4 sequence: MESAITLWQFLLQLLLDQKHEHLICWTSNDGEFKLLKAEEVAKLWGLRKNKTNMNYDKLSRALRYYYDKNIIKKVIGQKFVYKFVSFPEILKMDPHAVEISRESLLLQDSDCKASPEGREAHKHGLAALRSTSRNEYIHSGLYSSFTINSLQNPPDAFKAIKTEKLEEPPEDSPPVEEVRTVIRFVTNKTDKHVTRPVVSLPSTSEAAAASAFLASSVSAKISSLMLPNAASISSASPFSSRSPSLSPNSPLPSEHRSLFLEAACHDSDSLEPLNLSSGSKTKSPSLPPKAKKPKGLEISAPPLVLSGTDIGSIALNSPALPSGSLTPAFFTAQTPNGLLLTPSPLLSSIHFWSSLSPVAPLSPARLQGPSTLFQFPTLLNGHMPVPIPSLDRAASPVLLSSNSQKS
The essentials: as §1

Test [7] deals with T5, FEV (Homo sapiens, UniProt Q99581 1-238).
T5 sequence: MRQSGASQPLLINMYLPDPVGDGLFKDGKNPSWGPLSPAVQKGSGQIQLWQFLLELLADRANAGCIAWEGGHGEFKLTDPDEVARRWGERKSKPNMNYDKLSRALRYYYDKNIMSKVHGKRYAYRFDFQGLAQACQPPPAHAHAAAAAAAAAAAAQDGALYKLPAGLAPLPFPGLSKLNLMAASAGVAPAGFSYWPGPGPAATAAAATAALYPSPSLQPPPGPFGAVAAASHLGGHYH
The essentials: as §1

The target of test [8] is ETV5 (Homo sapiens, UniProt P41161 1-510). The essentials:
as §1

Test [9] concerns the target T6, SPIC (Homo sapiens, UniProt Q8N5J4 1-248).
T6 sequence: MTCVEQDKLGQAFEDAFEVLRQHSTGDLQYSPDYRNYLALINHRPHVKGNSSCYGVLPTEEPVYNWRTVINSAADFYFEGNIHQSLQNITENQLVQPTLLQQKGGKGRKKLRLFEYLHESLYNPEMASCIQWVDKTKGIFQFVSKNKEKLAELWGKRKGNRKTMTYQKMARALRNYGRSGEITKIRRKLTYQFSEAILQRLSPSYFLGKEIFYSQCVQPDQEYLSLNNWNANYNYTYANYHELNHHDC
Summed up: as §1

Test [10] has as its target ELF4 (Homo sapiens, UniProt Q99607 1-663). The essentials: as §1
The target in test [11] is ETV1 (Homo sapiens, UniProt P50549 1-477). Summed up:
as §1

The target in test [12] is T7, ERF (Homo sapiens, UniProt P50548 1-548).
T7 sequence: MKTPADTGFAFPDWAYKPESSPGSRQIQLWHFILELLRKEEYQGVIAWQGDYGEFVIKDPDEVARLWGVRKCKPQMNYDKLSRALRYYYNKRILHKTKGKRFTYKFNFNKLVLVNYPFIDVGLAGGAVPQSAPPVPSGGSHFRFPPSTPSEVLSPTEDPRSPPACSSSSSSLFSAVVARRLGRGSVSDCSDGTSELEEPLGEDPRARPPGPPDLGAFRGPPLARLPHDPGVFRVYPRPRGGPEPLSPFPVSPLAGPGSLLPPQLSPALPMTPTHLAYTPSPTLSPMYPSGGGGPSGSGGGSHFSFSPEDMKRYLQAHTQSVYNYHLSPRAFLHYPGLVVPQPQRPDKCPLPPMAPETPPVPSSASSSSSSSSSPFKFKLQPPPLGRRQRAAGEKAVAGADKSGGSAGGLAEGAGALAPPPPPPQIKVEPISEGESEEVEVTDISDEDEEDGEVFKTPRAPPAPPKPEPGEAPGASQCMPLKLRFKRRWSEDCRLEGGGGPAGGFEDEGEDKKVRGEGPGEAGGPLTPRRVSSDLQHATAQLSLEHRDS
Summed up:
as §1

The target of test [13] is T8, ETV3L (Homo sapiens, UniProt Q6ZN32 1-361).
T8 sequence: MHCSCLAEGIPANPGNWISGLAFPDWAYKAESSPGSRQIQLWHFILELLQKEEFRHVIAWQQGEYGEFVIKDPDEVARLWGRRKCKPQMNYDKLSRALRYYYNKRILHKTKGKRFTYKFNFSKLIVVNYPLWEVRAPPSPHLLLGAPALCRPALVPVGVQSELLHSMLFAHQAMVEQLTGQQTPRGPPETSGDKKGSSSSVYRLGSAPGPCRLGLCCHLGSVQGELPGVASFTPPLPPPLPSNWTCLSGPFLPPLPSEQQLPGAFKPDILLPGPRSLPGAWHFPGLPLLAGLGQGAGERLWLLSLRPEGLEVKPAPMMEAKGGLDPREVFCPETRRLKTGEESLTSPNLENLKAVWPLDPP
Summed up:
as §1

Test [14] concerns the target T9, ETS2 (Homo sapiens, UniProt P15036 1-469).
T9 sequence: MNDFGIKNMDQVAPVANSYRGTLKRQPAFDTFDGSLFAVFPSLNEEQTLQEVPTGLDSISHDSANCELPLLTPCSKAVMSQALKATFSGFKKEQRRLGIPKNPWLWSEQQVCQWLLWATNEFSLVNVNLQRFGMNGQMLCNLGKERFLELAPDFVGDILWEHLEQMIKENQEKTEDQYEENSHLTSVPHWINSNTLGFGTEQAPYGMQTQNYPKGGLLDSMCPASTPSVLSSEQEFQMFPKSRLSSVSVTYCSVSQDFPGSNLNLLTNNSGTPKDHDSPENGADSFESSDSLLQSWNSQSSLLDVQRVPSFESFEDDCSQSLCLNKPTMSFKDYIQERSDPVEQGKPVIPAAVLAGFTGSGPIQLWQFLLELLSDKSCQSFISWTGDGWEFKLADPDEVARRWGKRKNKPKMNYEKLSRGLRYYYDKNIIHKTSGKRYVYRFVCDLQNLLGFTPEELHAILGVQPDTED
Summed up:
as §1

The target in test [15] is T10, ELF5 (Homo sapiens, UniProt Q9UKW6-2 1-255).
T10 sequence: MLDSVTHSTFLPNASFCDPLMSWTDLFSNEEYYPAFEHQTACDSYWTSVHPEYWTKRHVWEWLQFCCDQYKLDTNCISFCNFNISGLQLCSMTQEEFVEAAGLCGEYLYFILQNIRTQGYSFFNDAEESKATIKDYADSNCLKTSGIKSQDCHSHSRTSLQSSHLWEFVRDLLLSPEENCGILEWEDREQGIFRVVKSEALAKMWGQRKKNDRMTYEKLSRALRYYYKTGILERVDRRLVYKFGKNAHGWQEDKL
Summed up: as §1

Test [16] deals with T11, ETV3 (Homo sapiens, UniProt P41162-2 1-143).
T11 sequence: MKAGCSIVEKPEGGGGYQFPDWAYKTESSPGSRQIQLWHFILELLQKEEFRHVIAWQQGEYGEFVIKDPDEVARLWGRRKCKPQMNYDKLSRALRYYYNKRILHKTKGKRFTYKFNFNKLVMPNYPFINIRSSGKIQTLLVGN
Summed up:
as §1

The target in test [17] is ETV6 (Homo sapiens, UniProt P41212 1-452). The essentials: as §1
ETV6, sequence (P41212 whole entry): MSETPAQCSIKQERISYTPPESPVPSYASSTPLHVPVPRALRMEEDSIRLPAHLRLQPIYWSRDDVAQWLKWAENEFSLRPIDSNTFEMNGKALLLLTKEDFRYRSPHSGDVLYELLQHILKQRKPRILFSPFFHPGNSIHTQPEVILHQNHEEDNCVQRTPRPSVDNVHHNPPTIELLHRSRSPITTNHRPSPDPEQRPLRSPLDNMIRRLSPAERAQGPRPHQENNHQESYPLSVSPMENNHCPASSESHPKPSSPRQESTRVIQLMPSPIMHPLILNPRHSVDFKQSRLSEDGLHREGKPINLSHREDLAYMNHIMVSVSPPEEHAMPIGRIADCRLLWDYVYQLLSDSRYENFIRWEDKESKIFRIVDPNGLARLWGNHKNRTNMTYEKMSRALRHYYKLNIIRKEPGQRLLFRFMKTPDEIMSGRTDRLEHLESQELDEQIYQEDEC

SPIB, sequence (Q01892 whole entry): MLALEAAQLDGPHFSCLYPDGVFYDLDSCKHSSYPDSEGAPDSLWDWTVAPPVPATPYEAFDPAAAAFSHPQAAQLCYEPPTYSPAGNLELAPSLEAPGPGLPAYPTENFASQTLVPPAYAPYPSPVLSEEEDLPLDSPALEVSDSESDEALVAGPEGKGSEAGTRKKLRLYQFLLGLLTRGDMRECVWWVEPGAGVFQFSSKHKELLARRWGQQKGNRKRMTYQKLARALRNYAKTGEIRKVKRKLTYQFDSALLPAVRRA
ETV1, sequence (P50549 whole entry): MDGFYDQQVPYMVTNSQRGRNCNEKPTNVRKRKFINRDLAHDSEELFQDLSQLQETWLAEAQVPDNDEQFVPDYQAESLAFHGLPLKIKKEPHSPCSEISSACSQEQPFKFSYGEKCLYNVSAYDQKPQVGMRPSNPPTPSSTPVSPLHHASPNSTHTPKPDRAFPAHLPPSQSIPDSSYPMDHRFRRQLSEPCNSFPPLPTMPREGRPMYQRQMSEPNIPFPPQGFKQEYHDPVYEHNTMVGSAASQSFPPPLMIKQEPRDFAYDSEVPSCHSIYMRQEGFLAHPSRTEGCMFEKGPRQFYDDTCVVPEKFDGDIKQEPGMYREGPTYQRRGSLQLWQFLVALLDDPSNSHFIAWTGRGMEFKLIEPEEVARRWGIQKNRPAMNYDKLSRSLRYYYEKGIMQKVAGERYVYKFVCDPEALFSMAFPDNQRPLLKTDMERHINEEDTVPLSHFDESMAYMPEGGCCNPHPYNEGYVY
ETV5, sequence (P41161 whole entry): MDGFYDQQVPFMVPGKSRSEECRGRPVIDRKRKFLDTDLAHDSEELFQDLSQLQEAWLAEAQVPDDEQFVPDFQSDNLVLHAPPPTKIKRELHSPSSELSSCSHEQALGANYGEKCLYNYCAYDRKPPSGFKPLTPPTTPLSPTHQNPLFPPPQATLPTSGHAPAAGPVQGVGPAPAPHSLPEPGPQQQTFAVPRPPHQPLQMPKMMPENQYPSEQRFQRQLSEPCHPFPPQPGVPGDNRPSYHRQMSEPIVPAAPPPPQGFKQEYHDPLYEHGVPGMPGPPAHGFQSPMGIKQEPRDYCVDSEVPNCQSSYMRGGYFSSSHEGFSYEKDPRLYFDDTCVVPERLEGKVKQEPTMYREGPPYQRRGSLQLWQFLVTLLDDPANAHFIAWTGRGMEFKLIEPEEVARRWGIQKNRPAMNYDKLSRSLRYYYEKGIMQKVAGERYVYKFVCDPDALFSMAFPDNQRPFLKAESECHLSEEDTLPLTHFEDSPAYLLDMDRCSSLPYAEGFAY
ELF1, sequence (P32519 whole entry): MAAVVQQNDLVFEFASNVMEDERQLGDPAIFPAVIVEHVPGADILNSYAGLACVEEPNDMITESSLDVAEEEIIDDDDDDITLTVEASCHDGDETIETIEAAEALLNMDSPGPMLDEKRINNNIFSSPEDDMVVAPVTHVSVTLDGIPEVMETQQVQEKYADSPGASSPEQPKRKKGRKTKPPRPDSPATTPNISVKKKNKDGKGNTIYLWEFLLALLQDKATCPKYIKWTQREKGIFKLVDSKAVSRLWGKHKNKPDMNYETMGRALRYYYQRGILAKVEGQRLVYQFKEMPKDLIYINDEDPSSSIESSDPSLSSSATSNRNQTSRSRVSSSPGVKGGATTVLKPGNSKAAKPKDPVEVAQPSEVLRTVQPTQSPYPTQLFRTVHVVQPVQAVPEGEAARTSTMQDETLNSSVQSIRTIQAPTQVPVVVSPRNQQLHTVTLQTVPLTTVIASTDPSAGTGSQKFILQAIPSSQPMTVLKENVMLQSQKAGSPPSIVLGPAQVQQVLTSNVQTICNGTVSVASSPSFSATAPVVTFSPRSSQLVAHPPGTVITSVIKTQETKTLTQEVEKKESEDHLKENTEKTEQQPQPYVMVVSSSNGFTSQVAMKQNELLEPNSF
ELF4, sequence (Q99607 whole entry): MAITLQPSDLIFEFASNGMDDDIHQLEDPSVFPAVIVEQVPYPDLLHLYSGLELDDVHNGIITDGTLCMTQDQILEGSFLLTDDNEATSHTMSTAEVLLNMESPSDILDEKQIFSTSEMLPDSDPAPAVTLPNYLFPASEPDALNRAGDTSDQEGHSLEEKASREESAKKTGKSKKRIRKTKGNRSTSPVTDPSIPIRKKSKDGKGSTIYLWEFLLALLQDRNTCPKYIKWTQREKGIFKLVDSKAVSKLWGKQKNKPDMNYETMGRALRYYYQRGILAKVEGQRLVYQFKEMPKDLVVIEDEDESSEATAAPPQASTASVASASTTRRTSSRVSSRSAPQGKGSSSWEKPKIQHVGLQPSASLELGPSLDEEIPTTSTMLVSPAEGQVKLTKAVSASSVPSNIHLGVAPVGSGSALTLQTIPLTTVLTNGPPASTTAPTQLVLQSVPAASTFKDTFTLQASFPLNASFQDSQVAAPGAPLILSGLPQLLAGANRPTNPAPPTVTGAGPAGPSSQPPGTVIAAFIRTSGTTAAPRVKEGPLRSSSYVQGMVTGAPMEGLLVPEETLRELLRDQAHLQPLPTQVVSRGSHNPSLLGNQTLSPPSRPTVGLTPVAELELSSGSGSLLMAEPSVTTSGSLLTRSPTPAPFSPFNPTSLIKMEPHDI

For the sequence ACCACA, the binding signal in test [1] was 1.05 fold enrichment (6-mer frequency, TF over GST control); in [2], 1.1 fold enrichment (6-mer frequency, TF over GST control); in test [3], 1.08 fold enrichment (6-mer frequency, TF over GST control); in test [4], 1.11 fold enrichment (6-mer frequency, TF over GST control); in test [5] it was 1.04 fold enrichment (6-mer frequency, TF over GST control); in [6], 1.14 fold enrichment (6-mer frequency, TF over GST control). Further, the binding signal is 1.05 fold enrichment (6-mer frequency, TF over GST control) in test [7]; 1.03 fold enrichment (6-mer frequency, TF over GST control) in [8]; 1.1 fold enrichment (6-mer frequency, TF over GST control) in [9]; 1.11 fold enrichment (6-mer frequency, TF over GST control) in test [10]; 1.09 fold enrichment (6-mer frequency, TF over GST control) in test [11]; 1.05 fold enrichment (6-mer frequency, TF over GST control) in [12]. Further, the binding signal in [13] was 1.16 fold enrichment (6-mer frequency, TF over GST control); in test [14], 1.06 fold enrichment (6-mer frequency, TF over GST control); in [15] it was 1.09 fold enrichment (6-mer frequency, TF over GST control); in [16], 1.02 fold enrichment (6-mer frequency, TF over GST control); in test [17], 1.08 fold enrichment (6-mer frequency, TF over GST control).
